Rows were chosen to be rich in hits. Some 2% of all compounds tested hit in one or more screens of this group.
S1P3 antagonist: S1P3 receptor antagonists, primary screen, cell-based; Sphingosine 1-phosphate receptor 3 (Homo sapiens), Q99500; CHO S1P3 NFAT-BLA reporter, FRET fluorescence, antagonist mode; inhibition, % at 4.98 µM; 170,000 compounds, 0.27% hits; AID 485, 2006;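 active = inhibition above the plate cutoff, the mean inhibition of test wells on that plate plus 3 SD, cut at about 28% in these data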;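 also: cells challenged with S1P at its EC80 of 0.8 µM; blue over green emission ratio from cleaved BLA substrate after 4 h stimulation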
S1P4 agonist: S1P4 receptor agonists, primary screen, cell-based; Sphingosine 1-phosphate receptor 4 (Homo sapiens), O95977; S1P4-expressing cell line, agonist reporter assay; activation, % at 4.98 µM; 220,000 compounds, 0.35% hits; in the data active = activation above about 11%
PGE2 EP2 inh: human EP2 receptor antagonists, primary screen, TR-FRET cAMP, C6 glioma cells; Prostaglandin E2 receptor EP2 subtype (Homo sapiens), P43116; C6 glioma cells expressing human EP2; cells stimulated with saturating PGE2; inhibition, % at 25 µM; 260,000 compounds, 0.52% hits; AID 1422, 2008;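 active = percent inhibition above 40 after rounding to a whole number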;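 also: rat C6 glioma host cells with rolipram phosphodiesterase inhibitor present; the protocol text gives 20 µM as final concentration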
Target sequence (P43116 whole entry, looked up): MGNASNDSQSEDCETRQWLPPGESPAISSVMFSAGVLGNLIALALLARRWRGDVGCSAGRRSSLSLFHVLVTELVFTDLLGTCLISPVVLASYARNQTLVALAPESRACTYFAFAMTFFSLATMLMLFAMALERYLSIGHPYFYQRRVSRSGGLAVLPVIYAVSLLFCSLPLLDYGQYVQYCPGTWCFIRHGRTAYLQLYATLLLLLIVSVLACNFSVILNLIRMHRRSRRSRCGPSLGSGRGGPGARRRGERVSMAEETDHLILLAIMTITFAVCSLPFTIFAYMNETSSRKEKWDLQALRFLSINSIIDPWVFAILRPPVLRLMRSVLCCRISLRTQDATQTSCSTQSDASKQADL
S1P4 antagonist: S1P4 receptor antagonists, primary screen, cell-based; S1P4-expressing cells, antagonist mode, reporter read-out; inhibition, % at 4.98 µM; 220,000 compounds, 0.26% hits; in the data active = inhibition above about 29%
EP2 modulator: EP2 receptor modulators, cAMP readout, primary screen, cell-based, HTRF cAMP, PGE2 stimulation; induction, % at 25 µM; AID 940, 2007; EP2-expressing cells, cAMP HTRF FRET, PGE2 co-stimulation; 260,000 compounds, 0.83% hits; Prostaglandin E2 receptor EP2 subtype (Homo sapiens), P43116;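 active = compounds whose cAMP rise, as percent of the full-agonist control response, exceeds 60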;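 also: rat C6 glioma line stably carrying human EP2 under a CMV promoter; the protocol text gives 20 µM as final concentration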
A number is an active result; ! = not confirmed by another sample.

Results for COC(=O)CC[C@@H](C)[C@@H]1CC[C@@H]2[C@H]3CC[C@H]4C[C@@H](O)CC[C@]4(C)[C@@H]3CC[C@]21C ?
PGE2 EP2 inh: 42; EP2 modulator: inactive

What do the screens show for `COc1ccc(CN(Cc2ccc3c(c2)n(C)c(=O)n3C)CC2CCCO2)cc1` (centres undefined)?
PGE2 EP2 inh: inactive; EP2 modulator: inactive

What do the screens show for `O=[N+]([O-])c1c(Nc2ccccn2)cc(Cl)c2nonc12`?
S1P3 antagonist: inactive; S1P4 agonist: inactive; PGE2 EP2 inh: 56.5; S1P4 antagonist: inactive; EP2 modulator: inactive

How did CCC(Sc1nc2ccccc2[nH]1)C(=O)Nc1cc(C)on1 (centres undefined) do in these assays?
S1P4 agonist: inactive; PGE2 EP2 inh: inactive; S1P4 antagonist: inactive; EP2 modulator: inactive

What do the screens show for `Cn1c(C(=O)N(Cc2ccccc2)Cc2cccs2)cc2sccc21`?
S1P3 antagonist: inactive; S1P4 agonist: inactive; PGE2 EP2 inh: inactive; S1P4 antagonist: inactive; EP2 modulator: 64.8!

What do the screens show for `CCn1cc(C(=O)N2CCn3c(nc4ccccc43)C2)c(=O)c2ccc(C)nc21`?
S1P3 antagonist: 68; S1P4 agonist: inactive; PGE2 EP2 inh: inactive; S1P4 antagonist: inactive; EP2 modulator: inactive

Results for O=C1/C(=C/c2cccnc2)SC(=S)N1CCc1ccccc1 ?
S1P3 antagonist: inactive; S1P4 agonist: inactive; PGE2 EP2 inh: inactive; S1P4 antagonist: inactive; EP2 modulator: inactive

How did CN1[C@@H](C(=O)NC2CCCCC2)C[C@@H](c2ccc(F)cc2)NS1(=O)=O do in these assays?
EP2 modulator: inactive

Results for Cc1ccc(NC(=O)CSc2nc(-c3cccs3)cc(C(F)(F)F)n2)c(Br)c1 ?
PGE2 EP2 inh: inactive; EP2 modulator: inactive

How did O=[N+]([O-])c1ccc(N(c2ccccc2)c2ccccc2)cc1 do in these assays?
S1P4 agonist: inactive; PGE2 EP2 inh: inactive; S1P4 antagonist: inactive; EP2 modulator: 60.7

How did COc1ccc(/C=C/C(=O)c2cc(O)ccc2O)cc1 do in these assays?
PGE2 EP2 inh: 49.8; EP2 modulator: inactive

Results for N=c1n(CCN2CCOCC2)c2ccccc2n1CC(=O)c1ccc(Cl)c(Cl)c1 ?
S1P3 antagonist: inactive; S1P4 agonist: inactive; PGE2 EP2 inh: inactive; S1P4 antagonist: inactive; EP2 modulator: inactive

Results for Cc1ccccc1CN1C2=NCCN2C(=O)C2=C1CCN(Cc1ccccc1)C2 ?
PGE2 EP2 inh: 48.5; EP2 modulator: inactive

What do the screens show for `Cc1cc(NC(=O)c2cnn3c(C(F)(F)F)cc(-c4ccccc4)nc23)no1`?
S1P3 antagonist: inactive; S1P4 agonist: inactive; PGE2 EP2 inh: 51; S1P4 antagonist: inactive; EP2 modulator: inactive

Results for Cc1cc(C)c2cc(CN(Cc3cccs3)C(c3nnnn3C(C)(C)C)C(C)C)c(=O)[nH]c2c1 (centres undefined) ?
PGE2 EP2 inh: inactive; EP2 modulator: 61.4

Results for CCCC(c1nnnn1Cc1ccccc1)N(Cc1cc2cc(C)cc(C)c2[nH]c1=O)C1CCCC1 (centres undefined) ?
PGE2 EP2 inh: inactive; EP2 modulator: inactive

How did CCc1sc(NC(=O)Cc2ccc(OC)c(OC)c2)nc1-c1ccccc1 do in these assays?
PGE2 EP2 inh: inactive; EP2 modulator: inactive

What do the screens show for `Cc1nc(Cl)sc1C(=O)O`?
S1P3 antagonist: inactive; S1P4 agonist: inactive; PGE2 EP2 inh: inactive; S1P4 antagonist: inactive; EP2 modulator: inactive

Results for COc1ccc(C(=O)C(CCCCC(CN(C)C)C(=O)c2ccc(OC)cc2)CN(C)C)cc1 (centres undefined) ?
S1P4 agonist: inactive; S1P4 antagonist: inactive; EP2 modulator: inactive

What do the screens show for `CC1=CC(C)(C)N2C(=O)C3(NCCc4c3[nH]c3ccccc43)c3cc(C)cc1c32` (centres undefined)?
S1P3 antagonist: inactive; S1P4 agonist: inactive; PGE2 EP2 inh: inactive; S1P4 antagonist: inactive; EP2 modulator: inactive

What do the screens show for `O=C(CSc1ncccn1)Nc1ncc(Cc2cccc(C(F)(F)F)c2)s1`?
PGE2 EP2 inh: inactive; EP2 modulator: inactive

Results for CCC(c1nnnn1C1CCCCC1)N(Cc1ccc(C)cc1)Cc1cc2cccc(C)c2[nH]c1=O (centres undefined) ?
PGE2 EP2 inh: inactive; EP2 modulator: 66

How did CCn1ncc(CN(CCN(C)C)Cc2cccs2)c1C do in these assays?
PGE2 EP2 inh: inactive; EP2 modulator: inactive

Results for O=C(Nc1ccc2nc(-c3ccccc3)oc2c1)c1ccco1 ?
S1P3 antagonist: inactive; S1P4 agonist: inactive; PGE2 EP2 inh: 42!; S1P4 antagonist: inactive; EP2 modulator: inactive

How did CCC(c1nnnn1C1CCCC1)N(Cc1ccccc1)Cc1cc2cc(OC)ccc2[nH]c1=O (centres undefined) do in these assays?
PGE2 EP2 inh: inactive; EP2 modulator: 74

How did CCC(c1nnnn1C(C)(C)C)N(Cc1ccccc1)Cc1cc2cc(OC)ccc2[nH]c1=O (centres undefined) do in these assays?
PGE2 EP2 inh: inactive; EP2 modulator: 68

What do the screens show for `CC(C)n1cc(NC(=O)[C@H]2C[C@@H](c3ccc(F)cc3)NS(=O)(=O)N2C)cn1`?
EP2 modulator: inactive

Results for Cc1cccnc1NC(=S)Nc1ncccc1C ?
S1P3 antagonist: inactive; S1P4 agonist: inactive; PGE2 EP2 inh: inactive; S1P4 antagonist: inactive; EP2 modulator: inactive

Results for N#Cc1cc2cc3c(cc2nc1SCC(=O)NCc1ccccc1)OCCO3 ?
PGE2 EP2 inh: 43; EP2 modulator: inactive

How did Clc1cccc(Cl)c1C(Nc1nncs1)Nc1nncs1 do in these assays?
PGE2 EP2 inh: 52; EP2 modulator: inactive

Results for CCOC(=O)c1ccc(NC(=O)CSc2nc3cc4c(cc3cc2C#N)OCCO4)cc1 ?
PGE2 EP2 inh: inactive; EP2 modulator: 83

What do the screens show for `Fc1cccc(F)c1C(Nc1nncs1)Nc1nncs1`?
PGE2 EP2 inh: 46; EP2 modulator: inactive

Results for O=C(Nc1ccc(-c2nc3ccccc3o2)cc1)c1cccnc1 ?
S1P4 agonist: inactive; PGE2 EP2 inh: 58!; S1P4 antagonist: inactive; EP2 modulator: inactive

Results for CCCCN(CCCC)C(=O)c1sc2nc(N3CCOCC3)c3c(c2c1N)CCCC3 ?
S1P3 antagonist: inactive; S1P4 agonist: inactive; PGE2 EP2 inh: inactive; S1P4 antagonist: inactive; EP2 modulator: 87

How did Cc1ccc2oc(-c3ccc(NC(=O)CC(C)C)cc3)nc2c1 do in these assays?
S1P3 antagonist: 54.0; S1P4 agonist: inactive; PGE2 EP2 inh: inactive; S1P4 antagonist: inactive; EP2 modulator: inactive

Results for COc1ccc2cc(C#N)c(SCC(=O)N3CC(=O)Nc4ccccc43)nc2c1 ?
S1P3 antagonist: inactive; S1P4 agonist: inactive; PGE2 EP2 inh: inactive; S1P4 antagonist: inactive; EP2 modulator: 73.0!

What do the screens show for `COc1cccc(C2C=C(c3ccc(Br)s3)Nc3ncnn32)c1OC` (centres undefined)?
S1P3 antagonist: inactive; S1P4 agonist: inactive; PGE2 EP2 inh: 112.4; S1P4 antagonist: inactive; EP2 modulator: inactive

Results for Cc1cc(N2CCCC2)ccc1-c1nc2cnccn2c1NCC1CCCO1 (centres undefined) ?
EP2 modulator: inactive

Results for CN1[C@@H](C(=O)NCc2ccccn2)C[C@@H](c2cccs2)NS1(=O)=O ?
EP2 modulator: 85

What do the screens show for `N#[N+]c1ccc(Nc2ccccc2)cc1`?
PGE2 EP2 inh: 43; EP2 modulator: inactive

High-throughput results deposited in PubChem by several laboratories.
